# Results reported in PubChem BioAssay (NCI).
# The panel holds about 83,000 compounds, 20% with a hit somewhere; the sample as a whole holds those more often.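 Single-dose data. Exposure time 48 hours. Values below 10 considered active.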 Unmarked numbers belong to inactive results. Activity calls are given as the source filed them.
# How the values were obtained:
# Experiment in all cases: NCI-60 one-dose screen, 48 h (100 = growth as untreated, 0 = no growth, -100 = all killed)
# Conditions in all cases: 10 µM unless noted
# [1] = system: SK-MEL-2 melanoma
# [2] = system: SN12C renal
# [3] = system: UO-31 renal
# [4] = system: TK-10 renal
# [5] = system: ACHN renal
# [6] = system: CAKI-1 renal
# [7] = system: A498 renal
# [8] = system: CCRF-CEM leukemia
# [9] = system: MOLT-4 leukemia
# [10] = system: SR leukemia
# [11] = system: RPMI-8226 leukemia
# [12] = system: OVCAR-8 ovarian
# [13] = system: OVCAR-5 ovarian
# [14] = system: OVCAR-4 ovarian
# [15] = system: SK-OV-3 ovarian
# [16] = system: IGROV1 ovarian
# [17] = system: OVCAR-3 ovarian
# [18] = system: HS 578T breast
# [19] = system: NCI/ADR-RES ovarian
# [20] = system: EKVX NSCLC
SMILES,growth [1],growth [2],growth [3],growth [4],growth [5],growth [6],growth [7],growth [8],growth [9],growth [10],growth [11],growth [12],growth [13],growth [14],growth [15],growth [16],growth [17],growth [18],growth [19],growth [20]
COc1ccc(/C=N\NC(=O)c2ccncc2)cc1O,90.8%,96.7%,77.8%,102%,102%,90.4%,108%,99.3%,95.6%,95.7%,104%,98.5%,110%,87.8%,87.8%,98.4%,104%,110%,102%,–
CN1Cc2c(cc(CN3CCCCC3)n2C)C(c2ccc(Br)cc2)C1 (centres undefined),114%,84.8%,–,92.3%,–,83.7%,98.1%,88.2%,92.5%,–,81.4%,96.9%,96.1%,86.6%,93.7%,96.3%,95.4%,76.3%,88.1%,77.2%
CC(C)c1c(C(=O)Nc2ccccc2)c(-c2ccccc2)c(-c2ccc(F)cc2)n1CC[C@@H]1CC=CC(=O)O1,-55.9% (active),-15.5% (active),–,28.5%,-27.8% (active),4.73% (active),–,-29.1% (active),-33.2% (active),–,-25.9% (active),-19.9% (active),57.1%,19.8%,31.6%,-27.5% (active),-73.3% (active),18.1%,-1.87% (active),34.4%
c1c2c(cc3c1OCO3)Cc1cc3c(cc1Cc1cc4c(cc1C2)OCO4)OCO3,115%,98.5%,95.7%,116%,101%,89.9%,107%,112%,116%,91.9%,111%,101%,102%,98.3%,101%,104%,123%,104%,113%,–
CCCCN(CCCC)CCC(C)(O)c1cc2ccccc2c2ccccc12 (centres undefined),122%,–,50.9%,104%,96.9%,87.9%,83.1%,42.4%,37.5%,39.7%,67.3%,92.6%,98.6%,109%,99.9%,–,69%,–,67.6%,103%
O=C1c2cc3c(cc2-c2c1c1cc(Cl)c(Cl)cc1c(=O)n2C[C@H](O)CO)OCO3,-28.3% (active),-22.2% (active),–,–,-47.2% (active),-0.657% (active),–,-5.01% (active),-24.8% (active),-23.2% (active),-8.53% (active),-20.2% (active),-23% (active),-51.8% (active),-54% (active),-2.45% (active),-54.2% (active),33%,-29.4% (active),14.2%
COc1ccc2nc(NC(=O)c3cccnc3Nc3cc(OC)c(OC)c(OC)c3)sc2c1,48%,18.5%,–,–,58%,5.14% (active),-64.4% (active),48.6%,56.7%,-12.6% (active),-1.38% (active),-10.3% (active),–,-65.5% (active),-40.4% (active),68.6%,-62.5% (active),44.5%,4.41% (active),36.3%
COc1cccc2c1C(=O)c1c(O)c3c(c(O)c1C2=O)C[C@@](O)(/C(C)=N/NC(=O)c1ccc(Cl)cc1)C[C@@H]3OC1CC(N)C(O)C(C)O1 (some centres undefined),-81.1% (active),5.79% (active),-40.4% (active),-23.2% (active),-36.3% (active),-53.2% (active),-88.4% (active),-10.8% (active),-31.3% (active),-34.1% (active),-28.7% (active),-49.9% (active),13.9%,-9.91% (active),5.07% (active),-21.8% (active),-28.5% (active),-28.4% (active),47.8%,–
COc1ccc(C(=O)c2sc3nc4c(cc3c2N)CCCC4)cc1OC,25.3%,62.8%,55.7%,83%,63%,57.9%,34.9%,28.9%,6.5% (active),-7.02% (active),10.4%,43.1%,86.9%,60.7%,71.6%,35.9%,20.6%,74%,19.7%,–
Clc1ccc(-c2nnc(COc3ccccc3Cl)o2)cc1,99.1%,97.8%,–,69.9%,–,84.3%,98.7%,92%,90.5%,83.3%,88.7%,76.6%,83.1%,39.8%,95.7%,83.6%,81.6%,62%,66.8%,86.9%
C=CC[N+]1(CC)CCN=C1CCCCCCCCCCCCCCCCC (centres undefined),-74% (active),–,-65.5% (active),-94.2% (active),-86.6% (active),–,-15.6% (active),-59.4% (active),-60% (active),-64.7% (active),-54.7% (active),-95.2% (active),-97.5% (active),-72.2% (active),-78.9% (active),-86% (active),-94.1% (active),-41.3% (active),-21.6% (active),-75.7% (active)
CCN(CC)c1ccc(CNc2cc(C)nc3ccc(OC)cc23)cc1,79.2%,–,3.78% (active),71.1%,78.1%,21.6%,17%,23.3%,4.46% (active),-22.2% (active),-33.7% (active),81.4%,96.3%,71.9%,84.7%,–,51.6%,–,33.9%,25.7%
COc1cc(C2CC(=O)Nc3c2c(C)nn3-c2nc3ccccc3[nH]2)cc(OC)c1OC (centres undefined),106%,91.3%,96.8%,109%,102%,114%,78.2%,32%,-42.5% (active),83.8%,108%,103%,103%,107%,111%,85.1%,115%,94.5%,98.7%,–
CCOC(=S)SCc1ccc(Cl)cc1,105%,–,91.1%,105%,98.1%,–,75.8%,–,82.2%,80.2%,108%,101%,95.6%,95.6%,150%,104%,94.4%,–,105%,83.8%
OCC1C2C=CC(C2)C1CO (centres undefined),114%,–,93.1%,112%,105%,–,92.5%,126%,97.9%,78.7%,97%,98.6%,101%,94%,175%,101%,107%,104%,104%,102%
O=C(Nc1cccc2c1C(=O)c1cccc(Nc3cccc4c3C(=O)c3cccc(NC(=O)c5ccccc5)c3C4=O)c1C2=O)c1ccccc1,109%,–,86.3%,108%,104%,99.1%,121%,89.5%,104%,101%,107%,96.1%,114%,118%,101%,75.6%,123%,–,105%,125%
CCN(CC)Cc1cc(Nc2c3ccc(Cl)cc3nc3c(C)cccc23)ccc1O,-73.2% (active),–,-96.8% (active),-60.5% (active),-86.4% (active),-41.1% (active),-48% (active),4.19% (active),-3.97% (active),-18.9% (active),-14.6% (active),-42.6% (active),-37.7% (active),-96% (active),-10.3% (active),-49.3% (active),-71.6% (active),-24.4% (active),-49.8% (active),-40.4% (active)
